# Experiments:
# [1] = tested on: U-2932; assay: growth inhibition by drug alone (1 - RLU/untreated control) (fraction); higher = stronger inhibition; details: 177Lu-lilotomab satetraxetan 0 ug/ml
# Summary of the method: (§1)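 Growth inhibition was calculated from RealTime-Glo RLU against untreated no-drug wells. Values equal 1 − RLU/mean of 48 untreated no-drug wells per plate, read daily from day 3 after 1 h at 37°C. RIVA and U-2932 cells, with or without 18 h pretreatment by a radiolabelled anti-CD37 antibody conjugate (~600 MBq/mg; 0.5 µg/ml RIVA, 1 µg/ml U-2932), were washed and plated at 3,000 cells/well on compound-printed plates at 10/100 nM (RIVA) or 10/1,000 nM (U-2932).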
# [2] = tested on: RIVA; assay: as above; details: 177Lu-lilotomab satetraxetan 0 ug/ml
# Summary of the method: as §1
# [3] = tested on: U-2932; assay: growth inhibition by drug plus 177Lu-lilotomab satetraxetan (1 - RLU/untreated control) (fraction); higher = stronger inhibition; details: 177Lu-lilotomab satetraxetan 1 ug/ml
# Summary of the method: as §1
# [4] = tested on: RIVA; assay: as above; details: 177Lu-lilotomab satetraxetan 0.5 ug/ml
# Summary of the method: as §1
SMILES,"growth inhibition by drug alone ([1]; 10 nM, time (day): 3)","growth inhibition by drug alone ([1]; 10 nM, time (day): 4)","growth inhibition by drug alone ([1]; 10 nM, time (day): 5)","growth inhibition by drug alone ([1]; 10 nM, time (day): 6)","growth inhibition by drug alone ([1]; 1000 nM, time (day): 3)","growth inhibition by drug alone ([1]; 1000 nM, time (day): 4)","growth inhibition by drug alone ([1]; 1000 nM, time (day): 5)","growth inhibition by drug alone ([1]; 1000 nM, time (day): 6)","growth inhibition by drug alone ([2]; 10 nM, time (day): 3)","growth inhibition by drug alone ([2]; 10 nM, time (day): 4)","growth inhibition by drug alone ([2]; 10 nM, time (day): 5)","growth inhibition by drug alone ([2]; 10 nM, time (day): 6)","growth inhibition by drug alone ([2]; 100 nM, time (day): 3)","growth inhibition by drug alone ([2]; 100 nM, time (day): 4)","growth inhibition by drug alone ([2]; 100 nM, time (day): 5)","growth inhibition by drug alone ([2]; 100 nM, time (day): 6)","growth inhibition by drug plus 177Lu-lilotomab satetraxetan ([3]; 10 nM, time (day): 3)","growth inhibition by drug plus 177Lu-lilotomab satetraxetan ([3]; 10 nM, time (day): 4)","growth inhibition by drug plus 177Lu-lilotomab satetraxetan ([3]; 10 nM, time (day): 5)","growth inhibition by drug plus 177Lu-lilotomab satetraxetan ([3]; 10 nM, time (day): 6)","growth inhibition by drug plus 177Lu-lilotomab satetraxetan ([3]; 1000 nM, time (day): 3)","growth inhibition by drug plus 177Lu-lilotomab satetraxetan ([3]; 1000 nM, time (day): 4)","growth inhibition by drug plus 177Lu-lilotomab satetraxetan ([3]; 1000 nM, time (day): 5)","growth inhibition by drug plus 177Lu-lilotomab satetraxetan ([3]; 1000 nM, time (day): 6)","growth inhibition by drug plus 177Lu-lilotomab satetraxetan ([4]; 10 nM, time (day): 3)","growth inhibition by drug plus 177Lu-lilotomab satetraxetan ([4]; 10 nM, time (day): 4)","growth inhibition by drug plus 177Lu-lilotomab satetraxetan ([4]; 10 nM, time (day): 5)","growth inhibition by drug plus 177Lu-lilotomab satetraxetan ([4]; 10 nM, time (day): 6)","growth inhibition by drug plus 177Lu-lilotomab satetraxetan ([4]; 100 nM, time (day): 3)","growth inhibition by drug plus 177Lu-lilotomab satetraxetan ([4]; 100 nM, time (day): 4)","growth inhibition by drug plus 177Lu-lilotomab satetraxetan ([4]; 100 nM, time (day): 5)","growth inhibition by drug plus 177Lu-lilotomab satetraxetan ([4]; 100 nM, time (day): 6)"
Nc1nccc(-c2ccc3noc(-c4ccc(Cl)cc4)c3c2)n1 [PIM-1 Inhibitor 2],0.154,0.0795,7.17e-05,-0.0865,0.121,0.133,0.0739,0.0111,0.115,0.126,0.0578,-0.0926,0.116,0.161,0.123,0.0468,0.0725,0.102,0.129,0.208,0.106,0.208,0.188,0.253,0.465,0.59,0.607,0.604,0.451,0.536,0.524,0.507
CN(C)C/C=C/C(=O)Nc1cc2c(Nc3ccc(F)c(Cl)c3)ncnc2cc1O[C@H]1CCOC1 [Afatinib (BIBW2992)],0.0755,0.0672,0.0124,-0.039,0.0101,0.0989,0.0569,0.0902,0.0532,-0.016,-0.0806,-0.333,-0.091,-0.147,-0.146,-0.262,0.0397,0.0532,0.0798,0.0941,-0.123,0.0652,0.0526,0.121,0.437,0.523,0.544,0.558,0.389,0.492,0.493,0.456
C=CCn1c(=O)c2cnc(Nc3ccc(N4CCN(C)CC4)cc3)nc2n1-c1cccc(C(C)(C)O)n1,0.112,0.069,-0.0363,-0.19,0.86,0.895,0.914,0.936,-0.0778,-0.0715,-0.175,-0.482,-0.508,-0.354,-0.45,-0.813,-0.0165,0.0521,0.116,0.141,0.884,0.926,0.954,0.971,0.447,0.527,0.532,0.552,-0.0318,0.133,0.152,0.222
CC(C)C[C@@H](C(=O)N[C@H](C(=O)OC1CCCC1)c1ccccc1)[C@H](O)C(=O)NO [Tosedostat (CHR2797)],0.0666,0.0228,-0.0512,-0.123,-0.142,-0.112,-0.102,-0.0781,0.0304,0.0133,0.000967,-0.0544,-0.208,-0.212,-0.221,-0.3,0.00927,0.0682,0.108,0.162,-0.0889,-0.0223,0.0204,0.176,0.571,0.596,0.613,0.62,0.559,0.591,0.602,0.604
